About 79,000 compounds went through this panel and 15% of them were active in at least one assay; those are over-represented in the sample as a whole. Unmarked numbers belong to inactive results. The source made the active and inactive calls. Cut-off read from the data, not from the text of the source: active = growth inhibition above about 70%; inactive = the rest.
What was measured:
[1] = NCI Yeast Anticancer Drug Screen. Data for the wt1 strain (AID 149);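 note: 0% = growth of vehicle-treated wt1 cultures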; conditions: S. cerevisiae wt1 strain (SPY 50644) growth inhibition, hits give high values
Outline: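 Readout: yeast growth inhibition, normalised to vehicle controls, in the wt1 strain exposed to test compounds.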

[2] = NCI Yeast Anticancer Drug Screen. Data for the rad50EPP+ strain (AID 151);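 note: 0% = growth of vehicle-treated control cultures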; conditions: S. cerevisiae rad50 mutant strain, hits give high values
Outline: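 Yeast strain carrying rad50 alteration (rad50EPP+) exposed to compounds; growth inhibition measured relative to vehicle-treated controls.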

[3] = NCI Yeast Anticancer Drug Screen. Data for the rad50 strain (AID 155);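 note: 0% = growth of vehicle-only cultures of the same strain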; conditions: S. cerevisiae rad50 strain growth inhibition, hits give high values
Outline: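 Compounds were tested on a yeast strain with an engineered DNA damage repair alteration; the reported value is growth inhibition normalised to vehicle treatment.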

[4] = NCI Yeast Anticancer Drug Screen. Data for the mec2-1 strain (AID 157); conditions: S. cerevisiae mec2-1 strain, hits give high values
Outline: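 mec2-1 yeast strain, carrying an alteration in DNA damage repair or cell cycle control, was exposed to compounds; growth inhibition was measured relative to vehicle-treated controls.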

[5] = NCI Yeast Anticancer Drug Screen. Data for the rad14 strain (AID 159);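 note: 0% = growth of vehicle-treated control cultures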; conditions: S. cerevisiae rad14 strain growth inhibition, hits give high values
Outline: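 Compound-treated yeast with a defined DNA-repair lesion; growth inhibition normalised to vehicle-treated cultures.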

[6] = NCI Yeast Anticancer Drug Screen. Data for the sgs1 mgt1 strain (AID 161);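 note: 0% = growth of cultures given vehicle only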; conditions: S. cerevisiae sgs1 mgt1 strain, hits give high values
Outline: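 Compounds are added to genetically altered yeast, and growth is compared with cultures given vehicle alone to give percent inhibition.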

[7] = NCI Yeast Anticancer Drug Screen. Data for the CLN2oe strain (AID 163);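 note: 0% = growth of vehicle-only control cultures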; conditions: S. cerevisiae CLN2oe strain, hits give high values
Outline: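 Yeast cells carrying a defined cell-cycle control alteration were exposed to test compounds. Growth inhibition was scored against vehicle-treated control cultures.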

[8] = NCI Yeast Anticancer Drug Screen. Data for the cln2 rad14 strain (AID 165);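 note: 0% = growth equal to vehicle treated cultures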; conditions: S. cerevisiae cln2 rad14 strain, hits give high values
Outline: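 Yeast carrying cln2 and rad14 alterations (cell cycle control and DNA damage repair) were exposed to compounds. Growth inhibition was measured against vehicle-treated controls.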

[9] = NCI Yeast Anticancer Drug Screen. Data for the bub3 strain (AID 167); conditions: S. cerevisiae bub3 mutant strain, hits give high values
Outline: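 Growth of a checkpoint-deficient yeast mutant is measured after compound exposure. Values represent inhibition relative to vehicle.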

[10] = NCI Yeast Anticancer Drug Screen. Data for the wt2 strain (AID 169);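 note: 0% = growth of vehicle-treated yeast cultures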; conditions: S. cerevisiae wt2 strain growth inhibition, hits give high values
Outline: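 Yeast cells were exposed to test compounds, and growth inhibition was measured relative to vehicle-treated controls.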

[11] = NCI Yeast Anticancer Drug Screen. Data for the mlh1 strain (AID 171);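 note: 0% = growth of vehicle-treated control cultures of the same strain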; conditions: S. cerevisiae mlh1 strain growth inhibition, hits give high values
Outline: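 Yeast carrying a defined genetic alteration in DNA damage repair or cell cycle control were exposed to test compounds. Growth inhibition was measured relative to vehicle-treated controls.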

[12] = NCI Yeast Anticancer Drug Screen. Data for the sgs1 strain (AID 173);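 note: 0% = growth of vehicle-only control cultures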; conditions: S. cerevisiae sgs1 mutant, hits give high values
Outline: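 Yeast mutant strains carrying defined defects in DNA damage repair or cell cycle control were exposed to test compounds. Growth inhibition was scored against vehicle-treated controls.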

[13] = NCI Yeast Anticancer Drug Screen. Data for the mlh1 rad18 strain (AID 175); conditions: S. cerevisiae mlh1 rad18 strain growth inhibition, hits give high values
Outline: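 Growth inhibition of the yeast strain was measured after compound exposure and expressed relative to vehicle-treated controls. The strain carries defined defects in DNA damage repair.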

[14] = NCI Yeast Anticancer Drug Screen. Data for the rad18 strain (AID 177); conditions: S. cerevisiae rad18 mutant growth inhibition, hits give high values
Outline: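 Yeast carrying a defined DNA damage repair alteration were exposed to compounds. Growth inhibition was expressed relative to vehicle-treated controls.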

[15] = NCI Yeast Anticancer Drug Screen. Data for the mgt1 strain (AID 153); conditions: S. cerevisiae mgt1 mutant growth inhibition, hits give high values
Outline: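 Yeast mgt1 strain (DNA repair/cell-cycle alteration panel) exposed to compounds; growth inhibition measured relative to vehicle-treated controls.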

[16] = at 5.0 µM (retest, dose inferred, filed as 0.5)
[17] = at 50.0 µM (retest, dose inferred, filed as 5.0)

SMILES: Cc1ccc2c(/C=C/c3ccc(N(C)C)cc3)ccnc2c1C
- growth inhibition ([1]; at 1.2 µM): -44%
- growth inhibition ([1]; at 3.7 µM): -45%
- growth inhibition ([1]; at 11.0 µM): -44%
- growth inhibition ([1]; at 33.0 µM): -39%
- growth inhibition ([1]; at 100.0 µM): 59%
- growth inhibition ([2]; at 1.2 µM): -22%
- growth inhibition ([2]; at 3.7 µM): -30%
- growth inhibition ([2]; at 11.0 µM): -15%
- growth inhibition ([2]; at 33.0 µM): 22%
- growth inhibition ([2]; at 100.0 µM): 41%
- growth inhibition ([3]; at 1.2 µM): -15%
- growth inhibition ([3]; at 3.7 µM): -41%
- growth inhibition [3, 16]: 9%
- growth inhibition ([3]; at 11.0 µM): -20%
- growth inhibition ([3]; at 33.0 µM): 14%
- growth inhibition [3, 17]: 35%
- growth inhibition ([3]; at 50.0 µM): 71.4% (active)
- growth inhibition ([3]; at 100.0 µM): 67%
- growth inhibition ([4]; at 1.2 µM): -27%
- growth inhibition ([4]; at 3.7 µM): -33%
- growth inhibition [4, 16]: -7%
- growth inhibition ([4]; at 11.0 µM): -42%
- growth inhibition ([4]; at 33.0 µM): -16%
- growth inhibition [4, 17]: 21%
- growth inhibition ([4]; at 50.0 µM): 84.8% (active)
- growth inhibition ([4]; at 100.0 µM): 58%
- growth inhibition ([5]; at 1.2 µM): -25%
- growth inhibition ([5]; at 3.7 µM): -11%
- growth inhibition ([5]; at 11.0 µM): -11%
- growth inhibition ([5]; at 33.0 µM): -6%
- growth inhibition ([5]; at 100.0 µM): 77% (active)
- growth inhibition [6, 16]: 33%
- growth inhibition [6, 17]: 87% (active)
- growth inhibition ([6]; at 50.0 µM): 86.5% (active)
- growth inhibition ([7]; at 1.2 µM): 26%
- growth inhibition ([7]; at 3.7 µM): 34%
- growth inhibition ([7]; at 11.0 µM): 26%
- growth inhibition ([7]; at 33.0 µM): 39%
- growth inhibition ([7]; at 100.0 µM): 71% (active)
- growth inhibition [8, 16]: 22%
- growth inhibition [8, 17]: 61%
- growth inhibition ([8]; at 50.0 µM): 29.9%
- growth inhibition ([9]; at 1.2 µM): -8%
- growth inhibition ([9]; at 3.7 µM): 7%
- growth inhibition [9, 16]: 43%
- growth inhibition ([9]; at 11.0 µM): 28%
- growth inhibition ([9]; at 33.0 µM): 58%
- growth inhibition [9, 17]: 81% (active)
- growth inhibition ([9]; at 50.0 µM): 79.5% (active)
- growth inhibition ([9]; at 100.0 µM): 84% (active)
- growth inhibition ([10]; at 1.2 µM): -12%
- growth inhibition ([10]; at 3.7 µM): -45%
- growth inhibition ([10]; at 11.0 µM): -4%
- growth inhibition ([10]; at 33.0 µM): 63%
- growth inhibition ([10]; at 100.0 µM): 86% (active)
- growth inhibition ([11]; at 1.2 µM): -13%
- growth inhibition ([11]; at 3.7 µM): -28%
- growth inhibition ([11]; at 11.0 µM): -19%
- growth inhibition ([11]; at 33.0 µM): 54%
- growth inhibition ([11]; at 100.0 µM): 87% (active)
- growth inhibition ([12]; at 1.2 µM): -26%
- growth inhibition ([12]; at 3.7 µM): -51%
- growth inhibition ([12]; at 11.0 µM): -4%
- growth inhibition ([12]; at 33.0 µM): 82% (active)
- growth inhibition ([12]; at 100.0 µM): 87% (active)
- growth inhibition [13, 16]: 1%
- growth inhibition [13, 17]: 14%
- growth inhibition ([13]; at 50.0 µM): 81.8% (active)
- growth inhibition ([14]; at 1.2 µM): 1%
- growth inhibition ([14]; at 3.7 µM): -9%
- growth inhibition ([14]; at 11.0 µM): -12%
- growth inhibition ([14]; at 33.0 µM): 29%
- growth inhibition ([14]; at 100.0 µM): 65%

SMILES: Cc1c(N=Nc2ccc(Cl)cc2)c(C)n(C2OC(CO)C(O)C(O)C2O)c(=S)c1C#N (stereo unspecified)
- growth inhibition ([1]; at 1.2 µM): 1%
- growth inhibition ([1]; at 3.7 µM): 2%
- growth inhibition ([1]; at 11.0 µM): 3%
- growth inhibition ([1]; at 33.0 µM): 9%
- growth inhibition ([1]; at 100.0 µM): 24%
- growth inhibition ([2]; at 1.2 µM): 5%
- growth inhibition ([2]; at 3.7 µM): 19%
- growth inhibition ([2]; at 11.0 µM): 40%
- growth inhibition ([2]; at 33.0 µM): 66%
- growth inhibition ([2]; at 100.0 µM): 81% (active)
- growth inhibition ([15]; at 1.2 µM): -1%
- growth inhibition ([15]; at 3.7 µM): 1%
- growth inhibition ([15]; at 11.0 µM): 12%
- growth inhibition ([15]; at 33.0 µM): 66%
- growth inhibition ([15]; at 100.0 µM): 91% (active)
- growth inhibition ([3]; at 1.2 µM): -3%
- growth inhibition ([3]; at 3.7 µM): -9%
- growth inhibition [3, 16]: -11%
- growth inhibition ([3]; at 11.0 µM): -2%
- growth inhibition ([3]; at 33.0 µM): 35%
- growth inhibition [3, 17]: 52%
- growth inhibition ([3]; at 50.0 µM): 60.4%
- growth inhibition ([3]; at 100.0 µM): 66%
- growth inhibition ([4]; at 1.2 µM): 2%
- growth inhibition ([4]; at 3.7 µM): 3%
- growth inhibition [4, 16]: -5%
- growth inhibition ([4]; at 11.0 µM): 6%
- growth inhibition ([4]; at 33.0 µM): 21%
- growth inhibition [4, 17]: 40%
- growth inhibition ([4]; at 50.0 µM): 60.2%
- growth inhibition ([4]; at 100.0 µM): 28%
- growth inhibition [6, 16]: 1%
- growth inhibition [6, 17]: 65%
- growth inhibition ([6]; at 50.0 µM): 87% (active)
- growth inhibition ([7]; at 1.2 µM): -2%
- growth inhibition ([7]; at 3.7 µM): -2%
- growth inhibition ([7]; at 11.0 µM): 1%
- growth inhibition ([7]; at 33.0 µM): 15%
- growth inhibition ([7]; at 100.0 µM): 54%
- growth inhibition [8, 16]: 44%
- growth inhibition [8, 17]: 52%
- growth inhibition ([8]; at 50.0 µM): 59.5%
- growth inhibition ([9]; at 1.2 µM): 0%
- growth inhibition ([9]; at 3.7 µM): 2%
- growth inhibition [9, 16]: 1%
- growth inhibition ([9]; at 11.0 µM): 9%
- growth inhibition ([9]; at 33.0 µM): 23%
- growth inhibition [9, 17]: -3%
- growth inhibition ([9]; at 50.0 µM): 75.5% (active)
- growth inhibition ([9]; at 100.0 µM): 45%
- growth inhibition ([10]; at 1.2 µM): -2%
- growth inhibition ([10]; at 3.7 µM): -3%
- growth inhibition ([10]; at 11.0 µM): 1%
- growth inhibition ([10]; at 33.0 µM): 37%
- growth inhibition ([10]; at 100.0 µM): 90% (active)
- growth inhibition ([12]; at 1.2 µM): 1%
- growth inhibition ([12]; at 3.7 µM): 5%
- growth inhibition ([12]; at 11.0 µM): 12%
- growth inhibition ([12]; at 33.0 µM): 55%
- growth inhibition ([12]; at 100.0 µM): 82% (active)
- growth inhibition [13, 16]: -19%
- growth inhibition [13, 17]: 53%
- growth inhibition ([13]; at 50.0 µM): 83.9% (active)
- growth inhibition ([14]; at 1.2 µM): -1%
- growth inhibition ([14]; at 3.7 µM): 8%
- growth inhibition ([14]; at 11.0 µM): 18%
- growth inhibition ([14]; at 33.0 µM): 59%
- growth inhibition ([14]; at 100.0 µM): 83% (active)
